Measured values as given in the supplement of paper PMC6555819.

What was measured:
Test in all cases: PBM binding z-score (relative to random genomic background probes); higher = stronger binding; sequences stand for … in GC…GCGATTGACAGCGTAGAATGAAGG
[1] = system: FXR:RXRa (NR concentration 270 nM, RXRa partner concentration 90 nM)
Summary of the method: (§1)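 Binding z-scores take random background probes as their reference. They come from custom Agilent 4×180K protein-binding microarrays incubated 1 h with ligand-free nuclear receptor dimers, with antibodies against each partner (one per run) detecting binding. Scanned fluorescence was regression-normalized.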

[2] = system: LXRa:RXRa (NR concentration 270 nM, RXRa partner concentration 90 nM)
Summary of the method: as §1

[3] = system: LXRa homodimer (NR concentration 270 nM)
Summary of the method: as §1

[4] = system: LXRb:RXRa (NR concentration 270 nM, RXRa partner concentration 90 nM)
Summary of the method: as §1

[5] = system: LXRb homodimer (NR concentration 270 nM)
Summary of the method: as §1

[6] = system: PPARa:RXRa (NR concentration 270 nM, RXRa partner concentration 90 nM)
Summary of the method: as §1

[7] = system: PPARg:RXRa (NR concentration 180 nM, RXRa partner concentration 90 nM)
Summary of the method: as §1

[8] = system: PPARg:RXRa 270nM:90nM, anti-RXR (NR concentration 270 nM, RXRa partner concentration 90 nM)
Summary of the method: as §1

[9] = system: PPARg:RXRa 30nM:10nM, anti-RXR (NR concentration 30 nM, RXRa partner concentration 10 nM)
Summary of the method: as §1

[10] = system: PPARg:RXRa 90nM:30nM, anti-RXR (NR concentration 90 nM, RXRa partner concentration 30 nM)
Summary of the method: as §1

[11] = system: PPARg:RXRa DBDmut IVT, anti-RXR (DBD mutation: RXRa K156A/R161A, NR concentration 270 nM, RXRa partner concentration 90 nM)
Summary of the method: as §1

[12] = system: PPARg:RXRa IVT, anti-PPARg (NR concentration 270 nM, RXRa partner concentration 90 nM)
Summary of the method: as §1

[13] = system: PPARg DBDmut:RXRa IVT, anti-PPARg (DBD mutation: PPARg1 K132A/R137A, NR concentration 270 nM, RXRa partner concentration 90 nM)
Summary of the method: as §1

[14] = system: PPARg DBDmut IVT, anti-PPARg (DBD mutation: PPARg1 K132A/R137A, NR concentration 270 nM)
Summary of the method: as §1

[15] = system: PPARg homodimer (NR concentration 180 nM)
Summary of the method: as §1

[16] = system: PXR:RXRa (NR concentration 270 nM, RXRa partner concentration 90 nM)
Summary of the method: as §1

[17] = system: PXR homodimer (NR concentration 270 nM)
Summary of the method: as §1

[18] = system: RARa:RXR (NR concentration 270 nM, RXRa partner concentration 90 nM)
Summary of the method: as §1

[19] = system: RARa homodimer (NR concentration 270 nM)
Summary of the method: as §1

[20] = system: RARb:RXRa (NR concentration 270 nM, RXRa partner concentration 90 nM)
Summary of the method: as §1

Sequence	PBM binding z-score [1]	PBM binding z-score [2]	PBM binding z-score [3]	PBM binding z-score [4]	PBM binding z-score [5]	PBM binding z-score [6]	PBM binding z-score [7]	PBM binding z-score [8]	PBM binding z-score [9]	PBM binding z-score [10]	PBM binding z-score [11]	PBM binding z-score [12]	PBM binding z-score [13]	PBM binding z-score [14]	PBM binding z-score [15]	PBM binding z-score [16]	PBM binding z-score [17]	PBM binding z-score [18]	PBM binding z-score [19]	PBM binding z-score [20]
TTACCAAGGTGAAAGGTTGTTGATGCACGCCTTG	1.23	1.15	-0.416	1	-0.595	3.78	5.72	6.02	4.55	6.25	2.7	4.17	0.253	0.316	0.571	1.28	-0.373	2.32	0.397	1.63
CCTACTGGGCCACGGAAGGTCATTGATTCAGTGA	1.94	2.96	2.27	2.25	-0.194	3.5	3.4	3.37	1.05	2.35	4.56	5.51	-0.609	-0.824	1.7	3.57	0.303	3.15	0.0822	3
ACTGACAGGTGAGTGAAGGTAACTCAGCTGGACG	0.406	0.0865	-0.418	-0.453	-0.767	0.153	0.398	0.0745	-0.305	-0.0738	0.237	1.07	0.18	-0.257	-0.647	-0.21	-0.633	0.381	-0.0244	0.482
GCTAGTTGGTCAGTAAAAGGTCAGACACCGGTCG	1.99	3.15	2.83	2.74	0.106	3.24	1.79	3.25	1.03	2.7	0.754	1.67	-0.192	0.136	3.21	3.35	0.554	4.17	0.966	3.71
CGTCCAAGGCCAAAGGTCAGTGAAGAGATGACGG	4.06	3.48	0.794	3.05	-0.142	5.2	7.29	6.97	5.65	7.26	0.453	3.33	-0.0649	-1.23	3.96	4.26	0.612	5.8	1.79	4.58
ACTATTAGTTGAGACGTGGGCAACCGATAGGTTG	-0.344	-0.403	-0.444	-0.738	0.00492	-1.07	0.429	-0.3	-0.0556	-0.44	-0.218	-0.152	0.175	0.352	-0.426	-0.64	-0.53	-0.914	-0.357	-0.226
AAAACGAGGGCAATGAGTTGATAGCACGGGTGGC	0.531	0.364	-0.353	-0.0182	-0.657	1.55	2.02	1.44	0.0987	0.879	5.04	3.79	1.2	0.681	0.0756	1.86	4.72	0.593	-0.42	2.18
ATCGAAAGGTGGAAGGTGAGTATACCCACCCGAA	0.216	0.0772	-0.308	0.022	-0.0817	1.53	1.53	2.05	0.816	1.58	-0.723	0.561	0.498	0.266	0.464	0.15	-0.16	0.474	-0.403	0.83
ACAAACAGGTGAGTGAAGGTAACTCAGCTGGACG	0.326	-0.0872	-0.278	-0.542	-0.3	0.367	0.682	0.103	0.0977	0.229	1.21	1.19	0.208	0.336	0.244	-0.255	-0.143	0.192	0.0567	0.585
TTATCAAGGTGAGCTGAGGTCGTTGATCCAACTC	1.87	1.22	-0.0853	0.999	-0.746	1.87	0.583	1.19	0.537	0.566	1.53	2.79	0.246	-0.126	0.465	4.8	0.706	1.99	-0.272	1.85
CCTACTGGGCCATTCAGAGGTGATTGATCATATG	-0.00465	0.0536	-0.239	-0.138	-0.593	0.81	0.504	0.898	-0.276	0.119	3.85	3.8	0.186	-0.0997	0.152	0.147	-0.0295	0.451	0.129	0.622
CGAACTAGGACATTGACAGGACAGTGAATAGTAA	-0.0957	-0.0769	0.0961	-0.38	-0.79	0.451	0.933	0.247	0.384	0.344	4.34	3.36	1.39	0.241	0.296	-0.136	0.135	-0.244	-0.0168	0.136
AATACAGGGTCATCGTAGGCCAGAGGACGCACAG	7.28	6.5	2.24	4.6	1.25	5.96	6.68	6.34	3.12	4.94	2.45	4.1	1.52	0.83	2	4.85	0.696	4.98	0.699	4.41
TCGAGTAGGTTTGTCGGGGCATTCAGCCAACATA	0.314	0.103	0.0222	0.558	-0.504	0.326	-0.493	0.144	1.1	0.717	0.713	0.173	-1.6	-0.328	0.186	0.311	-0.236	0.224	-0.837	0.0444
